According to PubChem BioAssay (Tox21):
Records with an inconclusive call do not appear. Activity calls are given as the source filed them. Unless noted, the call rests on the fitted dose curve; in most records, active means well fitted curve in the direction sought with a large enough effect in the repeat runs; inconclusive means weak or mixed curves; inactive means no such curve, though single readings can be large; an effect the other way counts as inactive or inconclusive.

Tests used:
[1] = qHTS RealTime-Glo MT Cell Viability Assay in HepG2 cells - 32 hour (AID 1224877); further: nearly all actives have a fitted effect of over 55% in size
Summary of the method: (§1)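 HepG2 cells were seeded at 600 cells/well together with NanoLuc luciferase and a cell-permeant prosubstrate, preincubated 5 h at 37 C/5% CO2, then pin-dosed with compounds in DMSO. Nonlytic luminescence from viable cells was read at each time point.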

[2] = A CellTox Green Cytotoxicity Assay to monitor cytotoxicity in HepG2 cells - 24 hour (AID 1224878); further: nearly all actives have a fitted effect of over 45% in size
Summary of the method: (§2)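 HepG2, 600 cells/well premixed w/ CellTox Green; 5 h settle, 37 C/5% CO2; pintool cpd add (DMSO); 37 C, 40 h; fluorescence read at 0, 8, 16, 24, 32, 40 h.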

[3] = A CellTox Green Cytotoxicity Assay to monitor cytotoxicity in HepG2 cells - 40 hour (AID 1224879); further: nearly all actives have a fitted effect of over 40% in size
Summary of the method: as §2

[4] = qHTS RealTime-Glo MT Cell Viability Assay in HEK293 cells - 0 hour (AID 1224880); further: top concentration of the series differs between compounds; nearly all actives have a fitted effect of over 45% in size
Summary of the method: (§3)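 Luminescence readout at each listed time point; HEK293, 600 cells/well, RealTime-Glo MT reagent added with cells; compounds pinned (23 nL in DMSO) after 5 h at 37 C; continuous culture at 37 C.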

[5] = A CellTox Green Cytotoxicity Assay to monitor cytotoxicity in HEK293 cells - 32 hour (AID 1224881); further: nearly all actives have a fitted effect of over 40% in size
Summary of the method: (§4)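 Read-out: fluorescence of a cell-impermeant cyanine dye staining DNA of dead cells, proportional to cytotoxicity. HEK293, 600 cells/well with reagent, compound (23 nL DMSO) added after 5 h; reads at 0, 8, 16, 24, 32, 40 h.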

[6] = A CellTox Green Cytotoxicity Assay to monitor cytotoxicity in HepG2 cells - 0 hour (AID 1224882); further: nearly all actives have a fitted effect of over 35% in size
Summary of the method: as §2

[7] = A CellTox Green Cytotoxicity Assay to monitor cytotoxicity in HepG2 cells - 32 hour (AID 1224883); further: nearly all actives have a fitted effect of over 50% in size
Summary of the method: as §2

[8] = A CellTox Green Cytotoxicity Assay to monitor cytotoxicity in HEK293 cells - 8 hour (AID 1224884); further: nearly all actives have a fitted effect of over 35% in size
Summary of the method: as §4

[9] = qHTS RealTime-Glo MT Cell Viability Assay in HepG2 cells - 16 hour (AID 1224885); further: nearly all actives have a fitted effect of over 50% in size
Summary of the method: as §1

[10] = qHTS RealTime-Glo MT Cell Viability Assay in HEK293 cells - 24 hour (AID 1224886); further: top concentration of the series differs between compounds; nearly all actives have a fitted effect of over 50% in size
Summary of the method: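 HEK293 cells were seeded at 600 cells/well together with NanoLuc luciferase and cell-permeant prosubstrate, preincubated 5 h at 37 C/5% CO2, then given compound in DMSO by pintool. Luminescence from viable-cell prosubstrate reduction was read repeatedly over 40 h.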

[11] = qHTS RealTime-Glo MT Cell Viability Assay in HEK293 cells - 8 hour (AID 1224887); further: top concentration of the series differs between compounds; nearly all actives have a fitted effect of over 50% in size
Summary of the method: as §3

[12] = qHTS RealTime-Glo MT Cell Viability Assay in HepG2 cells - 0 hour (AID 1224889); further: nearly all actives have a fitted effect of over 50% in size
Summary of the method: as §1

[13] = A CellTox Green Cytotoxicity Assay to monitor cytotoxicity in HepG2 cells - 8 hour (AID 1224890); further: nearly all actives have a fitted effect of over 45% in size
Summary of the method: as §2

[14] = qHTS assay to identify small molecule antagonists of the estrogen receptor alpha (ER-alpha) signaling pathway using the BG1 cell line in the presence of 0.1 nM 17-beta-estradiol - cell viability counter screen (AID 1259241); further: nearly all actives have a fitted effect of over 40% in size
Summary of the method: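 Cells were plated and left 24 hr, compounds in DMSO were pinned in, 17beta-estradiol was added to 0.1 nM final, and after 22 hr CellTiter-Fluor reagent was added for 30 min before fluorescence was read.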

[15] = qHTS assay to identify small molecule antagonists of the androgen receptor (AR) signaling pathway using the MDA cell line in the presence of 0.5 nM R1881 - cell viability counter screen (AID 1259242); further: nearly all actives have a fitted effect of over 45% in size
Summary of the method: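 Live-cell protease fluorescence, CellTiter-Fluor, 30 min at 37C. Cells: MDA-kb2, 3,000/well, preincubated 5 hr. Compounds plus 0.5 nM R1881 final, 16 hr, 37C, 0% CO2.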

[16] = qHTS assay to identify small molecule HDAC inhibitors (AID 1259364)
Summary of the method: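 HCT-116 (wild type), 1,500 cells/well, overnight; compound 2 hr 37C 5% CO2; HDAC-Glo I/II reagent 30 min RT; luminescence readout.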

[17] = A CellTox Green Cytotoxicity Assay to monitor cytotoxicity in HEK293 cells - 16 hour (AID 1224888); further: nearly all actives have a fitted effect of over 35% in size
Summary of the method: as §4

[18] = target: Estrogen receptor (Homo sapiens) (UniProt P03372); experiment: qHTS assay to identify small molecule antagonists of the estrogen receptor alpha (ER-alpha) signaling pathway using the BG1 cell line in the presence of 0.1 nM 17-beta-estradiol (AID 1259244); further: nearly all actives have a fitted effect of over 50% in size
Summary of the method: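 Luminescence after ONE-Glo (30 min, room temperature) measured ERE-luciferase activity in VM7Luc4E2 cells treated 22 h with compound and 0.1 nM final 17beta-estradiol as stimulator.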

[19] = qHTS assay to identify small molecule phospholipidosis (PLD) inducers (AID 1259344; active means well fitted curve in the direction sought with a large enough effect; an effect the other way counts as inactive or inconclusive)
Summary of the method: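 Cells (HepG2, 900 per well) attach for 4 h, receive LipidTOX Red and compound together, incubate 24 h at 37 C, are fixed 30 min with paraformaldehyde/Hoechst, then imaged at one site per well.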
On the % scale 0 is the no-effect control and ±100 the full control effect.

Estrogen receptor (Homo sapiens), sequence (P03372 whole entry, looked up): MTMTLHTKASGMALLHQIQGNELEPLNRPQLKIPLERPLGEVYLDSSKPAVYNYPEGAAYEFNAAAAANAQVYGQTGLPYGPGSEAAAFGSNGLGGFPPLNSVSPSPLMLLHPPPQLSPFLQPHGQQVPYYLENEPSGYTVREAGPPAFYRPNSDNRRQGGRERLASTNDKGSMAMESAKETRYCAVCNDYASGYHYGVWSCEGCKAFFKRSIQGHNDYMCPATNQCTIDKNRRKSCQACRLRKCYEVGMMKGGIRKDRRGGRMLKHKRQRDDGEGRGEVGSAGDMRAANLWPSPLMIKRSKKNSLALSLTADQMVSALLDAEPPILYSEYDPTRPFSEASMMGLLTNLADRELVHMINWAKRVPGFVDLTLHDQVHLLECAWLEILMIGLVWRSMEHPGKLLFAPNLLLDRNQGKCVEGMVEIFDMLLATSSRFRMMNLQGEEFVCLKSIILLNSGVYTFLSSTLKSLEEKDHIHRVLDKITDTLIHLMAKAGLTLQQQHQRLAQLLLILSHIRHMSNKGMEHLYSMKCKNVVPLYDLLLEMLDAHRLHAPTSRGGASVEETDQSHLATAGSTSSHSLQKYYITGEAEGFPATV

CC1=NN(c2ccc(S(=O)(=O)O)cc2)C(=O)C1
inactive: outcome [1] | Potency [2] | Potency [3] | Potency [4] | Potency [5] | Potency [6] | Potency [7] | Potency [8] | outcome [9] | Potency [10] | Potency [11] | Potency [12] | Potency [13] | outcome [14] | outcome [15] | Potency [16]

C=CCCCC
inactive: outcome [1] | Potency [2] | Potency [3] | Potency [4] | Potency [5] | Potency [6] | Potency [7] | Potency [8] | outcome [9] | Potency [10] | Potency [11] | Potency [17] | Potency [12] | Potency [13] | outcome [14] | outcome [15] | outcome [18] | Potency [16]

CN(C)CCCCl
inactive: outcome [1] | Potency [2] | Potency [3] | Potency [4] | Potency [5] | Potency [6] | Potency [7] | Potency [8] | outcome [9] | Potency [10] | Potency [11] | Potency [17] | Potency [12] | Potency [13] | outcome [14] | outcome [15] | outcome [18] | Potency [16]

OCCN1CCOCC1
inactive: outcome [1] | Potency [2] | Potency [3] | Potency [4] | Potency [5] | Potency [6] | Potency [7] | Potency [8] | outcome [9] | Potency [10] | Potency [11] | Potency [17] | Potency [12] | Potency [13] | outcome [14] | outcome [15] | outcome [18] | Potency [16]

C=CCSSCCC
inactive: outcome [1] | Potency [2] | Potency [3] | Potency [4] | Potency [5] | Potency [6] | Potency [7] | Potency [8] | outcome [9] | Potency [17] | Potency [12] | Potency [13] | outcome [14] | outcome [15] | outcome [18] | Potency [16]

CCN1CCCC1CN (stereo not given)
inactive: outcome [1] | Potency [2] | Potency [3] | Potency [4] | Potency [5] | Potency [6] | Potency [7] | Potency [8] | outcome [9] | Potency [10] | Potency [11] | Potency [17] | Potency [12] | Potency [13] | outcome [14] | outcome [15] | outcome [18] | Potency [16]

c1ccc2cnccc2c1
inactive: outcome [1] | Potency [2] | Potency [3] | Potency [4] | Potency [5] | Potency [6] | Potency [7] | Potency [8] | outcome [9] | Potency [10] | Potency [11] | Potency [17] | Potency [12] | Potency [13] | outcome [14] | outcome [15] | outcome [18] | Potency [16]

CCCCSCCCC
inactive: outcome [1] | Potency [2] | Potency [3] | Potency [4] | Potency [5] | Potency [6] | Potency [7] | outcome [9] | Potency [10] | Potency [11] | Potency [17] | Potency [12] | Potency [13] | outcome [14] | outcome [15]

CO[Si](CCCn1c(=O)n(CCC[Si](OC)(OC)OC)c(=O)n(CCC[Si](OC)(OC)OC)c1=O)(OC)OC
inactive: outcome [1] | Potency [2] | Potency [3] | Potency [4] | Potency [5] | Potency [6] | Potency [7] | Potency [8] | outcome [9] | Potency [10] | Potency [11] | Potency [17] | Potency [12] | Potency [13] | outcome [14] | outcome [15] | Potency [16]

O=S(=O)(O)c1ccc2c(N=Nc3ccc(S(=O)(=O)O)c4ccccc34)c(O)c(S(=O)(=O)O)cc2c1
inactive: activity change, negative = cytotoxic [1] -3.7% [at 6.97 µM] | cytotoxicity [2] -12.7% [at 6.97 µM] | cytotoxicity increase [3] -16.2% [at 6.97 µM] | activity change, negative = cytotoxicity [4] 7.55% [at 6.97 µM] | cytotoxicity increase [5] 8.52% [at 6.97 µM] | cytotoxicity [6] -11.5% [at 6.97 µM] | cytotoxicity increase [7] -12.7% [at 6.97 µM] | cytotoxicity increase [8] 7.19% [at 6.97 µM] | activity change, negative = cytotoxic [9] 0.447% [at 6.97 µM] | activity change, negative = cytotoxicity [10] 5.55% [at 6.97 µM] | activity change, negative = cytotoxicity [11] 2.74% [at 6.97 µM] | activity change [17] 8.43% [at 6.97 µM, active compounds read high] | activity change, negative = cytotoxicity [12] 7.14% [at 6.97 µM] | cytotoxicity increase [13] -1.78% [at 6.97 µM] | activity change, negative = cytotoxicity [14] -26.3% [at 8.39 µM] | viability change, negative = cytotoxic [15] -14.9% [at 8.39 µM] | outcome [19] | activity change, negative = inhibition [16] 1.26% [at 8.39 µM]

COc1nc(N)nc2nc[nH]c12
inactive: outcome [1] | Potency [2] | Potency [3] | Potency [4] | Potency [5] | Potency [6] | Potency [7] | Potency [8] | outcome [9] | Potency [17] | Potency [12] | Potency [13] | outcome [14] | outcome [15] | outcome [18] | Potency [16]

CCCCOCC(C)O (stereo not given)
inactive: outcome [1] | Potency [2] | Potency [3] | Potency [4] | Potency [5] | Potency [6] | Potency [7] | Potency [8] | outcome [9] | Potency [10] | Potency [11] | Potency [17] | Potency [12] | Potency [13] | outcome [14] | outcome [15] | outcome [18] | Potency [16]

Cc1ccc(C)c([N+](=O)[O-])c1
inactive: outcome [1] | Potency [2] | Potency [3] | Potency [4] | Potency [5] | Potency [6] | Potency [7] | Potency [8] | outcome [9] | Potency [10] | Potency [11] | Potency [12] | Potency [13] | outcome [14] | outcome [15] | Potency [16]

NCc1ccc(S(N)(=O)=O)cc1
inactive: outcome [1] | Potency [2] | Potency [3] | Potency [4] | Potency [5] | Potency [6] | Potency [7] | Potency [8] | outcome [9] | Potency [10] | Potency [11] | Potency [17] | Potency [12] | Potency [13] | outcome [14] | outcome [15] | outcome [19] | Potency [16]
